According to PubChem BioAssay (NCI):
This is part of a sample that, as a whole, favours compounds with a hit. Of some 83,000 tested, about 20% had one in any assay.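 Cell lines were cultured in 96-well plates, exposed to a single compound concentration, and assessed for percent growth 48 hours later.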 A number with no mark means an inactive call. The source made the active and inactive calls. How the source made its calls: active means growth percent below 10; inactive means the rest.

Columns and labels:
Test in all cases: NCI-60 one-dose screen, 48 h (100 = growth as untreated, 0 = no growth, -100 = all killed)
Settings in all cases: 10 µM
[1] = test system: HCT-15 colon
[2] = test system: SNB-75 CNS
[3] = test system: SNB-19 CNS
[4] = test system: U251 CNS
[5] = test system: PC-3 prostate
[6] = test system: SK-MEL-5 melanoma
[7] = test system: UACC-62 melanoma
[8] = test system: LOX IMVI melanoma
[9] = test system: SK-MEL-28 melanoma
[10] = test system: HT29 colon

Compound | growth [1] | growth [2] | growth [3] [%] | growth [4] | growth [5] | growth [6] | growth [7] | growth [8] | growth [9] | growth [10]
Cc1cc(Cl)ccc1Nc1nc(C(F)(F)F)ccc1C(=O)N/N=C/c1c(Cl)cccc1Cl | 9.11% (active) | -16.4% (active) | 13.5 | -1.74% (active) | -13.7% (active) | -85.4% (active) | -12.9% (active) | 10% | 24.7% | 
O=C(Nc1ccc(OCc2nnc(-c3ccc(Cl)cc3)o2)c(F)c1)Nc1ccc(Cl)c(C(F)(F)F)c1 | 9.78% (active) | 20.4% |  | -2.02% (active) | 5.92% (active) | -35.7% (active) |  | 3.22% (active) | 20.2% | -3.97% (active)
CSc1ccc(-c2cc(-c3ccc(NC(=O)CCCN4CCCC4)cc3)nc(-c3ccc(NC(=O)CCCN4CCCC4)cc3)c2)cc1 | 88.6% | 45.2% | 49.2 |  | 40.8% | 91.8% | 93.4% |  | 94.7% | 21.9%
O=C1/C=C/[C@@H](O)[C@@H]2C[C@@H](O)C[C@H]2/C=C/CCC[C@@H](C(F)(F)F)O1 | 100% | 60.7% | 97.1 |  | 92.9% | 60.5% |  |  | 61.8% | 39.9%
CC(C)[N+]1(C)C2CC[C@@H]1CC(OC(=O)C(CO)c1ccccc1)C2 (some centres not stated) | 107% |  |  |  | 92.4% | 95.6% | 108% | 94.5% | 122% | 106%
C[C@@H](O)[C@H]1C(=O)N2C(C(=O)O)=C(SC3CN[C@H](C(=O)N(C)C)C3)[C@H](C)[C@H]12 (some centres not stated) | 104% | 94.1% | 119 | 99.3% | 92.4% | 102% | 99.4% | 96.4% | 109% | 
Nc1nc(N)c(N)c(Nc2ccc(CCO)cc2)n1 | 115% |  | 124 | 96.6% | 96.8% | 99.4% | 97.5% | 97.2% | 113% | 104%
O=S(=O)(Oc1ccc(-c2ccc3sccc3c2)cc1)c1ccc(F)cc1 | 88.9% | 120% | 103 | 101% | 91% | 97.6% | 80.2% | 96.9% | 103% | 
COc1ccc(-c2nn(-c3cccc(Cl)c3)cc2-c2c(C#N)c(=O)n3[nH]c(-c4ccc(C)cc4)nc3c2C#N)cc1 | 65.2% | 36.4% | 64.2 |  | 68.6% | 68.6% | 57.1% |  | 92.3% | 5.33% (active)
CC(C)(C)c1ccc(S(=O)(=O)N[C@H]2CC[C@H]3[C@@H]4CCc5cc(O)ccc5[C@H]4CC[C@]23C)cc1 | 34.7% | 55.4% | 80.6 |  | 30.6% | 40.4% | 61.2% |  | 79.1% | 10.2%
COc1cc2c(Nc3ccc(S(N)(=O)=O)cc3)ncnc2c(OC)c1OC | 98% | 89.5% | 93.5 | 96.9% | 84.7% | 91.4% | 97.4% | 99.9% | 98.7% | 
CCOC(=O)CC(S(=O)(=O)c1ccccc1)S(=O)(=O)c1ccccc1 | 93.4% | 96.2% | 93.4 |  | 97.7% | 96.6% | 103% |  | 109% | 91%
COc1ccc(/C(C#N)=C/c2cccc(OC)c2OC)cc1 | 68.1% | 91.3% | 84.3 |  | 82% |  | 70.5% |  | 84.5% | 59.8%
COc1ccc(-c2nc(-c3nc4ccc(C)cc4[nH]3)cc3c2[nH]c2ccccc23)cc1 | 29.7% |  | 84.1 | 34.8% | 43.8% | 35.6% | 21% | 25.8% | 71.7% | 30%
Cc1cc(NC(=O)c2ccc(C)c(Nc3nccc(-c4cccnc4)n3)c2)cc(-n2cnc(C)c2)c1 | 58.6% | -14% (active) | 66.6 |  | 61.4% |  | 44.6% | 2.11% (active) | 41.5% | -18.6% (active)
COC(=O)c1c[nH]c2cc(OC(C)C)c(OC(C)C)cc2c1=O | 101% |  | 105 | 6.2% (active) | 93.1% |  | 106% | 95.9% | 117% | 95.6%
O=C(/C=C/c1cccc(B(O)O)c1)c1cccc(B(O)O)c1 | -40.4% (active) | 45.3% | 43.9 |  | 26.1% | 22.1% |  | -85.6% (active) | -21.4% (active) | -46.5% (active)
CCC1NC(=O)c2cc(S(N)(=O)=O)c(Cl)cc2N1 (configuration not stated) | 109% | 105% | 105 | 96.3% | 93.6% | 104% | 103% | 99.9% | 121% | 
CCN(CC)CCCC(C)N=C(C1=C(C(=NC(C)CCCN(CC)CC)c2cccc(OC)c2)C(=O)NC1=O)c1cccc(OC)c1 (configuration not stated) | -30.7% (active) | -28.5% (active) |  | -51.3% (active) | 3.15% (active) | -93.8% (active) | -75.4% (active) | -73.9% (active) | -69.1% (active) | -10.5% (active)
CCN1C(=O)CC(SC2CC(=O)N(CC)C2=O)C1=O (configuration not stated) |  | 97.4% | 95.7 | 102% | 101% | 104% | 102% | 95.2% | 112% | 79.7%
CC(C)(C)c1ccc(S(=O)(=O)N[C@H]2CC[C@H]3[C@@H]4CCc5cc(OS(=O)(=O)O)ccc5[C@H]4CC[C@]23C)cc1 | 35.4% | 61.6% | 92.3 |  | 27.5% | 52.5% | 62% |  | 77.5% | 
CC(C)Cc1ccc([C@H](C)C(=O)O)cc1 |  | 79.4% | 108 | 101% | 93.6% | 102% | 103% | 101% | 109% | 106%
CC(C)(C)OC(=O)CN1CCc2c(sc3ncnc(N/N=C/c4cccc5ccccc45)c23)C1 | 16.7% | 46% | 53.7 | 45.7% | 31.9% | 11.1% | 6.64% (active) | 26.2% | 50.1% | 
COc1cc2c(Nc3ccc(-c4ccc(N)cc4)cc3)ncnc2c(OC)c1OC | 28.8% | 82.8% | 51.1 | 42.6% | 47.3% |  | 7.02% (active) | 31.1% | 75.6% | 
COc1ccc(C(=O)N2C=Cc3ccccc3C2C#N)cc1 (configuration not stated) | 90.7% | 94.1% | 93.6 |  | 93.2% | 101% | 92.5% | 95.4% | 95.3% | 
CC(=O)COc1ccc(Cl)cc1Cl | 107% |  | 118 | 97.9% | 102% |  | 96.7% | 94.9% | 113% | 
CN1CCc2c(sc3nc4n(-c5ccc(Cl)cc5)c(=O)[nH]n4c(=O)c23)C1 | 103% | 95.2% | 109 | 98.7% |  | 110% | 111% | 92.5% | 111% | 
Cc1cc(O)ccc1C1=NN(c2ccc(S(C)(=O)=O)cc2)C(=O)CC1 | 44.9% | 75.2% | 78.2 |  | 77.9% | 68.3% | 52.9% | 67.5% | 81.2% | 
COc1cc(-c2ccc(N=Nc3ccc4c(S(=O)(=O)O)ccc(N)c4c3O)c(OC)c2)ccc1N=Nc1ccc2c(S(=O)(=O)O)ccc(N)c2c1O | 110% | 70.9% | 110 | 107% | 98.7% | 105% | 111% | 102% | 103% | 
N#Cc1c(-c2ccc(Cl)cc2)n(O)c2ccccc12 | 22.6% | 12.5% | 11 |  | 41.2% | -57.5% (active) | 8.34% (active) | 23.8% | 15.6% | 
